Experimental data reported in PubChem BioAssay (Tox21).
Results filed as inconclusive are left out. Activity calls are given as the source filed them. Unless noted, calls come from the whole dose curve.

Columns and labels:
[1] = Nuclear factor erythroid 2-related factor 2/antioxidant responsive element (Nrf2/ARE) small molecule agonists: qHTS cell viability counter screen in human keratinocytes (AID 1919968; active = well fitted curve in the direction sought with a large enough effect in the repeat runs; an effect the other way counts as inactive or inconclusive; note: nearly all actives have a fitted effect of over 55% in size; note: potency is the fitted concentration of half-maximal effect)
Outline: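 In human HaCaT keratinocytes stably expressing an ARE-driven luciferase, compound exposure lasted 23 h at 37 C under 5% CO2. Viable cells are quantified with a protease-based fluorogenic reagent (CellTiter-Fluor) read 1 h after addition.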

[2] = Nuclear factor erythroid 2-related factor 2/antioxidant responsive element (Nrf2/ARE) small molecule agonists: luciferase reporter gene qHTS assay in human keratinocytes (AID 1919969); note: nearly all actives have a fitted effect of over 35% in size
[3] = target: Gonadotropin-releasing hormone receptor (Homo sapiens) (UniProt P30968); assay: Human gonadotropin-releasing hormone receptor (GnRHR) small molecule agonists, calcium flux assay in GnRHR-HEK293 cells (AID 1920063); note: nearly all actives have a fitted effect of over 35% in size; note: potency is the fitted concentration of half-maximal effect
Outline: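 Intracellular calcium rise is the read-out: engineered human GnRHR HEK293 cells, dye-loaded, are exposed to DMSO-dissolved compounds and fluorescence at Ex/Em 480/540 is tracked for 3 min.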

[4] = target: KiSS-1 receptor (Homo sapiens) (UniProt Q969F8); assay: Human kisspeptin (KISS1R) small molecule agonists, calcium flux assay in KISS1R-HEK293 cells (AID 1920064; active = well fitted curve in the direction sought with a large enough effect in the repeat runs; an effect the other way counts as inactive or inconclusive)
Outline: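 Concentration-response testing used 15 concentrations in triplicate on human KISS1R-expressing HEK293 cells. Calcium-dependent fluorescence (Ex/Em 480/540) was followed kinetically for 3 min after compound transfer.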

[5] = G protein-coupled receptor (GPCR) small molecule agonists, calcium flux assay: HEK293 wild type cell line counter screen (AID 1920065)
Outline: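 Fluorescence intensity signals activation. After overnight (18 h) culture and a 1 h calcium dye load at 37 C, compounds are added by pin tool and the plate read at 480/540 nm for 3 min in 1 s steps.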

[6] = p53 small molecule agonists, cell-based qHTS assay with human liver microsomes: qHTS cell viability counter screen (AID 1963579); note: nearly all actives have a fitted effect of over 45% in size; note: potency is the fitted concentration of half-maximal effect
Outline: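 p53RE-bla cells (4,000/well) were pre-incubated 5 h at 37 C, then given compounds in DMSO plus human liver microsomes (0.5 mg/mL final) and NADPH (0.5 mg/mL final) for 16 h at 37 C. Viability was read by CellTiter-Glo luminescence.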

[7] = p53 small molecule agonists, cell-based qHTS assay with rat liver microsomes: qHTS cell viability counter screen (AID 1963580); note: nearly all actives have a fitted effect of over 45% in size
Outline: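 Counter screen for cytotoxicity under metabolic activation: rat liver microsomes and NADPH, 0.5 mg/mL final each, added with compounds to p53RE-bla HCT-116 cells; 16 h at 37 C, then ATP luminescence read.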

[8] = p53 small molecule agonists, cell-based qHTS assay: qHTS cell viability counter screen (AID 1963581); note: nearly all actives have a fitted effect of over 45% in size
Outline: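 Luminescence from CellTiter-Glo, reflecting ATP content, serves as the cytotoxicity measure; it is taken after the 2 h reporter substrate step in HCT-116 p53RE-bla cells dosed for 16 h at 37 C.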

[9] = target: 5-hydroxytryptamine receptor 2A (Homo sapiens) (UniProt P28223); assay: 5-hydroxytryptamine receptor 2A (HTR2A) small molecule antagonists, cell-based qHTS assay (AID 1963586); note: nearly all actives have a fitted effect of over 45% in size
Outline: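 CHO cells stably expressing human HTR2A were plated for 18 h at 37 C, then loaded with calcium dye for 1 h. Compounds were preincubated 5 min at room temperature before DOI (4 nM solution) was added. Kinetic fluorescence was read for 3 min.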

[10] = target: Muscarinic acetylcholine receptor M1 (Homo sapiens) (UniProt P11229); assay: Cholinergic receptor muscarinic 1 (CHRM1) small molecule antagonists, cell-based qHTS assay (AID 1963588); note: nearly all actives have a fitted effect of over 40% in size; note: potency is the fitted concentration of half-maximal effect
Outline: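 Compounds were tested at 15 concentrations in three independent runs. Dye-loaded CHRM1-CHO cells were exposed 5 min at room temperature before stimulation by acetylcholine added at 50nM. Intracellular calcium was read kinetically on FDSS for 3 min.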

[11] = target: Muscarinic acetylcholine receptor M1 (Homo sapiens) (UniProt P11229); assay: Cholinergic receptor muscarinic 1 (CHRM1) small molecule agonists, cell-based qHTS assay (AID 1963589); note: nearly all actives have a fitted effect of over 35% in size
Outline: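 Fluorescent calcium dye reports M1 activation in stably transfected CHO cells. Compounds, 15 concentrations, added after 1 h dye loading at 37 C; kinetic reading at 1 sec intervals.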

[12] = cAMP Responsive Elements (CRE) small molecule agonists, cell-based qHTS assay (AID 1963590)
Outline: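 Compound exposure lasted 3 h at 37 C/5% CO2 in CRE-bla HEK 293T cells grown in assay medium with 10% dialyzed FBS and 25 mM HEPES. Reporter signal came from LiveBLAzer B/G FRET substrate, 2 h, room temperature.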

[13] = cAMP Responsive Elements (CRE) small molecule antagonists, cell-based qHTS assay (AID 1963591; active = well fitted inhibition curve with a large enough effect in the signal ratio in the repeat runs, not every such curve was filed as active; the % refers to the signal ratio)
Outline: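 Stimulation used NKH477 at a final 0.25 uM for 3 h in compound-treated CRE-bla HEK293T cells, seeded 18 h beforehand. Reporter activity was measured with LiveBLAzer B/G FRET substrate after 2 h at room temperature.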

[14] = target: Beta-2 adrenergic receptor (Homo sapiens) (UniProt P07550); assay: Adrenergic beta2 receptor (ADRB2) small molecule antagonists, cell-based qHTS assay (AID 1963592); note: series mostly up to about 92 µM; nearly all actives have a fitted effect of over 50% in size
Outline: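 Assay format: CHO-ADRB2 cells, 18-20hr seeding at 37C/5% CO2, then compound plus 1nM isoproterenol agonist mix for 0.5hr RT. Homogeneous time-resolved fluorescence cAMP detection after 1hr, expressed as 665/615 nm ratio.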

[15] = target: Beta-2 adrenergic receptor (Homo sapiens) (UniProt P07550); assay: Adrenergic beta2 receptor (ADRB2) small molecule agonists, cell-based qHTS assay (AID 1963593);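 note: CHO cells stably overexpressing human ADRB2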
Outline: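 CHO cells stably over-expressing ADRB2 were plated overnight at 37C, then dosed with compounds plus a stimulation mix containing 100uM IBMX and 25uM Ro-20-1724 for 0.5hr at room temperature. cAMP was measured by HTRF competition, 1hr.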

[16] = target: D(2) dopamine receptor (Homo sapiens) (UniProt P14416); assay: Dopamine D2 receptor (DRD2) small molecule antagonists, cell-based qHTS assay (AID 1963595; active = well fitted inhibition curve with a large enough effect in the signal ratio in the repeat runs, with a control signal flat; the % refers to the signal ratio)
Outline: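 Human DRD2 antagonist qHTS measuring cAMP by HTRF. The cells are exposed to compound for 10 min, then to NKH477 (200 nM) and quinpirole (12 nM) for 30 min at RT, with Ro20-1724 (0.1 mM) present throughout.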

[17] = target: 5-hydroxytryptamine receptor 2A (Homo sapiens) (UniProt P28223); assay: 5-hydroxytryptamine receptor 2A (HTR2A) small molecule agonists, cell-based qHTS assay (AID 1963587); note: nearly all actives have a fitted effect of over 30% in size
Outline: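 HTR2A-CHO cells, plated 18 h at 37 C/5% CO2, dye-loaded 1 h at 37 C; compounds in DMSO added by pin tool (agonist mode). Intracellular calcium flux read as kinetic fluorescence on FDSS over 2 min at 1 s intervals.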

[18] = target: D(2) dopamine receptor (Homo sapiens) (UniProt P14416); assay: Dopamine D2 receptor (DRD2) small molecule agonists, cell-based qHTS assay (AID 1963594); note: nearly all actives have a fitted effect of over 35% in size
Outline: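 HEK293 cells stably expressing DRD2 were cultured 24 h at 37 C, then given Ro20-1724 (0.1 mM final) and compounds for 10 min at room temperature. NKH477 (200nM) was then added for 30 min. cAMP was read by HTRF.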

Measured: Potency

Gonadotropin-releasing hormone receptor (Homo sapiens), sequence (P30968 whole entry, looked up): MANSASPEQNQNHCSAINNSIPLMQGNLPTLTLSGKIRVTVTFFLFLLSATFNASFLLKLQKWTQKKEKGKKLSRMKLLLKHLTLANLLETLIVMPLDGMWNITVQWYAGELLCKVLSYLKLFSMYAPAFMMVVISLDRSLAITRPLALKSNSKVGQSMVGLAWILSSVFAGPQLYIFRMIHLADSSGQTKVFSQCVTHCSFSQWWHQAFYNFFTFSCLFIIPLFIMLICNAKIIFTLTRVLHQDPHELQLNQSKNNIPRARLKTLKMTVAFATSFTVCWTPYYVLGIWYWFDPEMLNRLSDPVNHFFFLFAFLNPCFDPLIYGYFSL
Muscarinic acetylcholine receptor M1 (Homo sapiens), sequence (P11229 whole entry, looked up): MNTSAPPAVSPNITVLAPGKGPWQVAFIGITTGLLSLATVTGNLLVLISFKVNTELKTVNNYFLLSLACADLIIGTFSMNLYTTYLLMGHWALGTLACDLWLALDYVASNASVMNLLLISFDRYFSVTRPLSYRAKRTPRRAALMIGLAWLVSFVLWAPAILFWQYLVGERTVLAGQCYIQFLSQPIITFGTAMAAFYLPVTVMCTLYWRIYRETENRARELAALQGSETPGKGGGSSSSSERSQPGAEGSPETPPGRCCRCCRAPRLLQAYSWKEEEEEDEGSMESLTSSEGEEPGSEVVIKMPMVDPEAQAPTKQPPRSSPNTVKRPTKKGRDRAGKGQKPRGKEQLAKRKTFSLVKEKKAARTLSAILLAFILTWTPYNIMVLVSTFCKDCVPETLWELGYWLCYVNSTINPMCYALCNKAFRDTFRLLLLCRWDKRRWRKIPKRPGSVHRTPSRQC
5-hydroxytryptamine receptor 2A (Homo sapiens), sequence (P28223 whole entry, looked up): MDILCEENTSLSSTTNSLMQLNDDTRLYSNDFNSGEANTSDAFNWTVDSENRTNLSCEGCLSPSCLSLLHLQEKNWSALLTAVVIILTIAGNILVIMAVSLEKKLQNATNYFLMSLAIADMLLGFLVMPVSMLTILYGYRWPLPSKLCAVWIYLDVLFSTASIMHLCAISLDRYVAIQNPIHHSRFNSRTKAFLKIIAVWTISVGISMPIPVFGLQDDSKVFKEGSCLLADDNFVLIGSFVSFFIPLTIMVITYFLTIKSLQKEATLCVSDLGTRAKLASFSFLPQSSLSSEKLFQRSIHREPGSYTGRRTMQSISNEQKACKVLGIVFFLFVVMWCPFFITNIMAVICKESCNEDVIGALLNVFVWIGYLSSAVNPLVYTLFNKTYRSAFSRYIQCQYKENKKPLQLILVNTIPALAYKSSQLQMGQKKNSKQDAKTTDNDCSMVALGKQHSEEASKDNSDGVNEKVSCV
KiSS-1 receptor (Homo sapiens), sequence (Q969F8 whole entry, looked up): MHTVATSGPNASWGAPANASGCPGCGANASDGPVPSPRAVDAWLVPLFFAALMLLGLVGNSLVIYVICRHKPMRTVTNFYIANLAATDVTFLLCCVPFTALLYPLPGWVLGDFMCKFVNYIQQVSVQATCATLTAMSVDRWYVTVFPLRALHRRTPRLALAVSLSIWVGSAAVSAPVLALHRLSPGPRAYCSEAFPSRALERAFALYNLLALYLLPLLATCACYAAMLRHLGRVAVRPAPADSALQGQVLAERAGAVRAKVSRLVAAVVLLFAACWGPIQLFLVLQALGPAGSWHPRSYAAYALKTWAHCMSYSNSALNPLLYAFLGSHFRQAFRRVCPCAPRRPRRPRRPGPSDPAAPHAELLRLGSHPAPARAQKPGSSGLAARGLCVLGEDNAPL
D(2) dopamine receptor (Homo sapiens), sequence (P14416 whole entry, looked up): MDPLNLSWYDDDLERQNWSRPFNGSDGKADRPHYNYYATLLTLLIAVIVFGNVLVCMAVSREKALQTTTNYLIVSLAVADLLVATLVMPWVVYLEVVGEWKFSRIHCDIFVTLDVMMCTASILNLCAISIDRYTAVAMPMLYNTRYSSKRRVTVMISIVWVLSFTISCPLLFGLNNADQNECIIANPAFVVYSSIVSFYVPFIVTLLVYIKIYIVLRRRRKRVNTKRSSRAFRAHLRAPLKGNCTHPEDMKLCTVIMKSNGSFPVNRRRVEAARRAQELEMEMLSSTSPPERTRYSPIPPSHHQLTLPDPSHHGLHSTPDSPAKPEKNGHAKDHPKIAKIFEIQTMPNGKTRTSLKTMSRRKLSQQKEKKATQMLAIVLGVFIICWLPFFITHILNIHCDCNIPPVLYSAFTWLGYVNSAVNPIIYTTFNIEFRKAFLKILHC
Beta-2 adrenergic receptor (Homo sapiens), sequence (P07550 whole entry, looked up): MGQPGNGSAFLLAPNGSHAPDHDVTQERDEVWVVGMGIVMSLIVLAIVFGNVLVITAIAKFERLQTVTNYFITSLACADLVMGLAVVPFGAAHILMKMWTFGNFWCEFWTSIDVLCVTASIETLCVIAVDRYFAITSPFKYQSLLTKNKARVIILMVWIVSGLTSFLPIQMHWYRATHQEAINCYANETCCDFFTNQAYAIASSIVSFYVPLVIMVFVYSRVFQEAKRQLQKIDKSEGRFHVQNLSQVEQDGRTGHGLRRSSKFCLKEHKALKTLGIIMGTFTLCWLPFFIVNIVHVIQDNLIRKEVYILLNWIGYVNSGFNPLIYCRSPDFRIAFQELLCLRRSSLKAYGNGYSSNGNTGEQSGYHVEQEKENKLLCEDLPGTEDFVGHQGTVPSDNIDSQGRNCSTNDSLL

CC(CC=O)CCCC(C)(C)O (stereo not given)
not listed: [17] | [18]
inactive: all other assays above

Cc1ccc(C(N)=O)cc1N
not listed: [10] | [11] | [14]
inactive: all other assays above

CCN(CC)C(=O)c1ccc(O)c(OC)c1
not listed: [15] | [16] | [17]
inactive: all other assays above

COc1nccnc1NS(=O)(=O)c1ccc(N)cc1
not listed: [9] | [16]
inactive: all other assays above

CCCCCCC(C)Nc1ccc(Nc2ccccc2)cc1 (stereo not given)
active: [1] 48.6 µM | [6] 40.8 µM
not listed: [10] | [11] | [12] | [13] | [15] | [16]
inactive: all other assays above

NC(N)=NS(=O)(=O)c1ccc(N)cc1
not listed: [9] | [10] | [15] | [16]
inactive: all other assays above

CCCCOCCOCCOCCOCCO
not listed: [9] | [10] | [15] | [17]
inactive: all other assays above

O=C(N[C@@H](c1ccccc1)[C@@H]1CCCCN1)c1cccc(C(F)(F)F)c1Cl
active: [1] 43.3 µM | [3] 38.9 µM
not listed: [9] | [11] | [12] | [13] | [15] | [17]
inactive: all other assays above

CN1CCC[C@@H]1c1cccnc1
not listed: [9] | [10] | [11] | [17]
inactive: all other assays above

COC(=O)[C@@H]1CC2=CC(=O)CC[C@]2(C)[C@@]23O[C@@H]2C[C@@]2(C)[C@@H](CC[C@@]24CCC(=O)O4)[C@H]13
not listed: [9] | [14]
inactive: all other assays above

COCCc1ccc(OCC2CO2)cc1 (stereo not given)
not listed: [9] | [11] | [15] | [18]
inactive: all other assays above

CC1CCN(CCCC(=O)c2ccc(F)cc2)CC1
not listed: [9] | [10] | [16] | [17] | [18]
inactive: all other assays above

NCCCN1CCOCC1
not listed: [9] | [15]
inactive: all other assays above

C=C(C)CS(=O)(=O)O
not listed: [9] | [10] | [15]
inactive: all other assays above

Cc1onc(-c2ccccc2)c1-c1ccc(S(N)(=O)=O)cc1
not listed: [9] | [10] | [11] | [17]
inactive: all other assays above

CCOC(=O)NCCOc1ccc(Oc2ccccc2)cc1
active: [10] 29.8 µM
not listed: [9] | [13] | [14] | [16]
inactive: all other assays above

C/C(C=O)=C\c1ccccc1
not listed: [9] | [14] | [15]
inactive: all other assays above

Cc1ccccc1N=C(N)Nc1ccccc1C
active: [10] 7.35 µM
not listed: [9] | [15] | [18]
inactive: all other assays above

Cc1ccc(C(C)C)cc2c(C)ccc1-2
not listed: [9] | [15] | [16]
inactive: all other assays above
